# Test results reported in PubChem BioAssay (NCATS).
# Records with an inconclusive call do not appear. Calls of active or inactive are those of the source. The call rests on the fitted dose curve; in most records, active means well fitted inhibition curve with a large enough effect; inconclusive means small, poorly fitted or top-dose-only effect; inactive means flat fitted curve, though single readings scatter.
# Target: Ubiquitin carboxyl-terminal hydrolase 1 (Homo sapiens) (UniProt O94782)
# Test: Inhibitors of USP1/UAF1: Pilot qHTS (AID 504865);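 further: rhodamine fluorescence freed from ubiquitin-rhodamine substrate followed over time; top concentration of the series differs between compounds; nearly all actives have a fitted effect of over 35% in size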
# Conditions: purified USP1/UAF1, Ub-rhodamine cleavage fluorescence; series mostly up to 114 µM; activity change, negative = inhibition: at the top concentration
# Text: Deubiquitinating enzymes (DUBs) are a class of enzymes that can cleave isopeptide bond formed between the C-terminal carboxylate of ubiquitin and a lysine side-chain amino group on the target protein. Among them, ubiquitin specific proteases (USPs) constitute the largest DUB family. Human USPs are emerging as promising targets for pharmacological intervention because of their connection to a number of human diseases, including prostate, colon and breast cancer (1, 2), pediatric acute lymphoblastic leukemia (3), and familial cylindromatosis (4). The advantage of inhibiting USPs lies in the potential specificity of therapeutic intervention that can lead to better efficacy and reduce nonspecific side effects.
# In a collaboration between the University of Delaware and the NIH Chemical Genomics Center, a high-throughput screen assay was developed to screen for USP1/UAF1 inhibitors. This miniaturized assay has a fluorescent read-out and is used to screen the NIH Molecular Libraries Small Molecule Repository (MLSMR) in order to identify a small molecule that inhibits USP1.
# NIH Chemical Genomics Center [NCGC]
# NIH Molecular Libraries Probe Centers Network [MLPCN]
# Assay Submitter (PI): Zhihao Zhuang, University of Delaware
# 1. Priolo, C., et al. (2006) The isopeptidase USP2a protects human prostate cancer from apoptosis. Cancer Res 66, 8625-8632
# 2. Popov, N., et al. (2007) The ubiquitin-specific protease USP28 is required for MYC stability. Nat Cell Biol 9, 765-774
# 3. De Pitta, C., et al. (2005) A leukemia-enriched cDNA microarray platform identifies new transcripts with relevance to the biology of pediatric acute lymphoblastic leukemia. Haematologica 90, 890-898
# 4. Kovalenko, A., et al. (2003) The tumour suppressor CYLD negatively regulates NF-kappaB signalling by deubiquitination. Nature 424, 801-805
# 3 microliters of reagents (buffer in columns 3 and 4 as negative control and 1nM USP1/UAF1 complex in columns 1, 2, and 5-48) are dispensed into Greiner black solid bottom 1536-well assay plates. Compounds are then transferred via Kalypsys pin tool equipped with 1536-pin array (10nl slotted pins, V&P Scientific, San Diego, CA). Following an incubation step of 15 min at room temperature, 1ul of Ub-Rho substrate (150nM final concentration) is added to initiate the reaction. The plates are immediately centrifuged at 1000 rpm for 15 seconds, and subsequently transferred to a ViewLux high-throughput CCD imager (PerkinElmer) wherein kinetic measurements of fluorescence are acquired using 480 nm excitation/540 nm emission filter set (6 reads every 60 seconds, see Table 1). All reagents are diluted in an assay buffer consisting of 50mM HEPES (pH 7.8), 0.5mM EDTA, 0.1 mg/ml BSA, 1mM TCEP, and 0.01% Tween-20.
# On the % scale 0 is the no-effect control and ±100 the full control effect.
# Ubiquitin carboxyl-terminal hydrolase 1 (Homo sapiens), sequence (O94782 whole entry, looked up): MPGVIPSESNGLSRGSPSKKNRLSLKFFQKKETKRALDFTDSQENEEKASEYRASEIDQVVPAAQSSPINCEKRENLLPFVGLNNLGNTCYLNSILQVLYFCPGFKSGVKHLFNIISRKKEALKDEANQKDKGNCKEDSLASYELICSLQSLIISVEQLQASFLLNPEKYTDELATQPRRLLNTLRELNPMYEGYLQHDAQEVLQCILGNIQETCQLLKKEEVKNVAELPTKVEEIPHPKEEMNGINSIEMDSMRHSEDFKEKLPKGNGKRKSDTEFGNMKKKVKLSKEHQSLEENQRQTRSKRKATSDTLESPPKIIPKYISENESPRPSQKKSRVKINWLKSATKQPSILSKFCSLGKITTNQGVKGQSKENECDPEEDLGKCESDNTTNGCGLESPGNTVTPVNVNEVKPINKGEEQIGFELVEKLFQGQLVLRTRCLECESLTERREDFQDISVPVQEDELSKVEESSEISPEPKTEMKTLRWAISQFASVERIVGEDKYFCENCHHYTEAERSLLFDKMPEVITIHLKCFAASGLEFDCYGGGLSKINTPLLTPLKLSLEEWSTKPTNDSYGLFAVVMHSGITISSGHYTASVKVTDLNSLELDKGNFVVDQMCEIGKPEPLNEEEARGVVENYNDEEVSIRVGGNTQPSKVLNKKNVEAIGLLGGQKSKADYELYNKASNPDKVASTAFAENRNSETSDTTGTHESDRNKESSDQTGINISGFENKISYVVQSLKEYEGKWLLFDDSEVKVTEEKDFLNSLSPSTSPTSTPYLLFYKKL
Structure (SMILES),"activity change, negative = inhibition",Potency
CC(=O)OCC(=O)[C@@H]1CC[C@H]2[C@H]3CC[C@H]4C[C@@H](O)CC[C@]4(C)[C@@H]3C(=O)C[C@@]12C,-12.8% [at 54.9 µM] (inactive),–
CC1=C2CCC3C4CCC(=O)[C@@]4(C)CCC3[C@]2(C)CCC1=O (stereo not given in full),-11.1% (inactive),–
CS(=N)(=O)CC[C@@H](N)C(=O)O (stereo not given in full),-10.6% [at 54.9 µM] (inactive),–
COC[C@]12CN(C=O)C3C4C(OC)C1[C@@]3(C1CC3(O)C(OC)C(O)C4(OC(C)=O)C1C3OC(=O)c1ccccc1)[C@@H](OC)CC2O (stereo not given in full),-2.5% (inactive),–
O=C(CC[N+](=O)[O-])OCC1OC(O)C(OC(=O)CC[N+](=O)[O-])[C@@H](OC(=O)CC[N+](=O)[O-])C1OC(=O)CC[N+](=O)[O-] (stereo not given in full),-6.75% (inactive),–
CCN1C[C@@]2(COC)[C@H]3[C@@H](OC)[C@H]4C1[C@@]3([C@H](OC)C[C@@H]2O)[C@H]1C[C@@]2(O)[C@@H](OC(=O)c3ccccc3)[C@@H]1[C@@]4(OC(C)=O)[C@H](O)[C@@H]2OC,11.4% [at 54.9 µM] (inactive),–
C[C@]12CCC3C(C=CC4=CC(=O)CC[C@]43C)C1CC[C@]2(O)CCC(=O)O (stereo not given in full),-4.57% (inactive),–
O=c1ccc2cc(O[C@H]3OC(CO)C(O)C(O)C3O)c(O)cc2o1 (stereo not given in full),–,inactive
CNC(C)C(O)c1ccccc1 (stereo not given),-5.77% (inactive),–
C/C=C(/C)C(=O)OC1CC[C@]2(C)C3CCC4[C@]5(O)CC(O)[C@]6(O)C(CN7CC(C)CCC7[C@]6(C)O)[C@]5(O)C[C@@]42O[C@]13O (stereo not given in full),-1.47% (inactive),–
CCN1C[C@]2(C)CC[C@H](O)[C@@]34[C@@H]5CC6[C@@H](OC)C[C@@](O)([C@@H]5[C@@H]6O)[C@H](C[C@@H]23)[C@H]14,-4.95% [at 54.9 µM] (inactive),–
CO[C@H]1C=C2CCN(C)[C@@H]2[C@@H]2c3cc4c(cc3C(=O)O[C@H]21)OCO4,0.0382% [at 54.9 µM] (inactive),–
CC[C@]1(c2cccc(O)c2)CCCCN(C)C1,-7.76% [at 54.9 µM] (inactive),–
Cc1cc(OC(=O)N2CCCCC2)c(C(C)C)cc1[N+](C)(C)C,-4.83% (inactive),–
CNc1ccccc1C(=O)O,-12.2% (inactive),–
COc1ccc2c(c1OC)CN1CCc3cc4c(cc3[C@H]1C2)OCO4,-11.6% [at 54.9 µM] (inactive),–
CNC(=O)Oc1cccc2c1OC(C)(C)C2,-7.36% (inactive),–
CCS(=O)CCSP(=O)(OC)OC (stereo not given),-10.7% (inactive),–
CC(C)c1cc2c(c(O)c1O)[C@]1(C(=O)O)CCCC(C)(C)C1CC2 (stereo not given in full),-3.88% (inactive),–
COC(=O)NC(=S)Nc1ccccc1NC(=S)NC(=O)OC,-12% (inactive),–

Structure (SMILES),"activity change, negative = inhibition",Potency
C[C@]12CC[C@H]3[C@@H](CCC4=CC(=O)CC[C@@]43C)[C@@H]1CC[C@@H]2O,1.87% (inactive),–
ClC1=C(Cl)C2(Cl)C3C(Cl)C=CC3C1(Cl)C2(Cl)Cl (stereo not given),-13.3% (inactive),–
C[C@@]12CC(=O)[C@H]3[C@@H](CCC4=CC(=O)CC[C@]43C)[C@H]1CCC2=O,16.5% [at 54.9 µM] (inactive),–
COc1cc2c(c(OC)c1OC)-c1ccc(OC)c(=O)cc1C(NC(C)=O)CC2 (stereo not given),2.17% (inactive),–
CC1=C2C3OC(=O)C(C)C3CC[C@@]2(C)C=CC1=O (stereo not given in full),-6.21% (inactive),–
CC[N@+]1(C)CCC[C@@H](OC(=O)C(O)(c2ccccc2)c2ccccc2)C1,5.64% [at 54.9 µM] (inactive),–
C[C@]12CCC3C(CC[C@]4(O)CC(O)CC[C@@]34C=O)[C@]1(O)CCC2C1=CC(=O)OC1 (stereo not given in full),-6.55% (inactive),–
C[C@@]12CCC(O)C[C@H]1CCC1C2CC[C@]2(C)C(=O)CCC12 (stereo not given in full),-17.3% (inactive),–
CC1CC2CC(=O)C3CCCN4CCCC2[C@]34C1 (stereo not given in full),-8.19% (inactive),–
CC1(C)N([O-])[N+](=O)C1(C)Br (stereo not given),-8.97% (inactive),–
COc1ccc2c(c1O)-c1c(OC)c(OC)cc3c1[C@H](C2)N(C)CC3,1.3% [at 54.9 µM] (inactive),–
O=C1CC2OCC=C3CN4CC[C@]56c7ccccc7N1[C@H]5[C@H]2C3C[C@H]46 (stereo not given in full),-8.43% (inactive),–
Cc1[nH]c2ccccc2c1CN(C)C,-8.04% (inactive),–
C[C@@]12CC[C@H](O)C[C@@H]1CC[C@H]1[C@H]2CC[C@@]2(C)[C@@H](C3=CC(=O)OC3)CC[C@]12O,-1.3% [at 54.9 µM] (inactive),–
CC[C@@H]1[C@@H]2C[C@H]3[C@H]4N(C)c5ccccc5[C@@]45C[C@@H]([C@@H]2[C@@H]5O)N3[C@H]1O,8.26% [at 54.9 µM] (inactive),–
CC(N)C(O)c1ccc(O)c(O)c1 (stereo not given),-8.94% (inactive),–
CNC(=O)Oc1ccccc1OC(C)C,-6.74% (inactive),–
C=C(C)C1Cc2c(ccc3c(=O)c4c(oc23)COc2cc(OC)c(OC)cc2-4)O1 (stereo not given),-4.15% (inactive),–
NCC(=O)c1ccccc1,-8.14% (inactive),–
NNCc1ccccc1,-10.2% (inactive),–
